Results reported in article PMC5540273 (PLoS ONE, 2017).

Columns and labels:
Settings in all cases: concentration: 1 μM, replicates: in singlicate; n = 1
MEK1 = system: T1, MEK1
T1 construct: gene MAP2K1

MEK2 = system: T2, MEK2
T2 construct: gene MAP2K2

MEK3 = system: T3, MEK3
T3 construct: gene MAP2K3

MEK4 = system: T4, MEK4
T4 construct: gene MAP2K4

MEK5 = system: T5, MEK5
T5 construct: gene MAP2K5

MEK6 = system: T6, MEK6
T6 construct: gene MAP2K6

MELK = system: MELK
MERTK = system: MERTK
MET = system: MET
MINK = system: T7, MINK
T7 construct: gene MINK1

MKK7 = system: MKK7
MKNK1 = system: MKNK1
MKNK2 = system: MKNK2
MLCK = system: T8, MLCK
T8 construct: gene MYLK3

MLK1 = system: T9, MLK1
T9 construct: gene MAP3K9

MLK2 = system: MLK2
MLK3 = system: MLK3
MRCKA = system: MRCKA
MRCKB = system: T10, MRCKB
T10 construct: gene CDC42BPB

MST1R = system: MST1R
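Further: KINOMEscan kinase panel screen.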

Cl.Nc1ncnc2occ(-c3ccc(NC(=O)Nc4cc(C(F)(F)F)ccc4F)cc3)c12 [SB-707548]
%Inh (MEK1): 15% | %Inh (MEK2): 57% | %Inh (MEK3): 0% | %Inh (MEK4): 23% | %Inh (MEK5): 91.4% | %Inh (MEK6): 10% | %Inh (MELK): 33% | %Inh (MERTK): 98.3% | %Inh (MET): 17% | %Inh (MINK): 62% | %Inh (MKK7): 22% | %Inh (MKNK1): 56% | %Inh (MKNK2): 98% | %Inh (MLCK): 44% | %Inh (MLK1): 40% | %Inh (MLK2): 65% | %Inh (MLK3): 65% | %Inh (MRCKA): 11% | %Inh (MRCKB): 0% | %Inh (MST1R): 28%

CN1c2ccc(CNc3ccc(F)cc3)cc2-c2c(cnn2C)S1(=O)=O
%Inh (MEK1): 11% | %Inh (MEK2): 18% | %Inh (MEK3): 13% | %Inh (MEK4): 22% | %Inh (MEK5): 31% | %Inh (MEK6): 0% | %Inh (MELK): 0% | %Inh (MERTK): 0% | %Inh (MET): 0% | %Inh (MINK): 26% | %Inh (MKK7): 0% | %Inh (MKNK1): 15% | %Inh (MKNK2): 0% | %Inh (MLCK): 3% | %Inh (MLK1): 0% | %Inh (MLK2): 24% | %Inh (MLK3): 0% | %Inh (MRCKA): 0% | %Inh (MRCKB): 0% | %Inh (MST1R): 0%

O=C1NC(=O)C(N2CCc3ccccc32)=C1c1cccc(Cl)c1 [SB-408010]
%Inh (MEK1): 0% | %Inh (MEK2): 0% | %Inh (MEK3): 0% | %Inh (MEK4): 0% | %Inh (MEK5): 0% | %Inh (MEK6): 0% | %Inh (MELK): 0% | %Inh (MERTK): 0% | %Inh (MET): 0% | %Inh (MINK): 0% | %Inh (MKK7): 0% | %Inh (MKNK1): 18% | %Inh (MKNK2): 46% | %Inh (MLCK): 0% | %Inh (MLK1): 0% | %Inh (MLK2): 0% | %Inh (MLK3): 0% | %Inh (MRCKA): 0% | %Inh (MRCKB): 15% | %Inh (MST1R): 5%

Cc1c2ccc(N(C)c3ccnc(Nc4cccc(S(N)(=O)=O)c4)n3)cc2nn1Cc1ccccc1.Cl.Cl [GW787226]
%Inh (MEK1): 12% | %Inh (MEK2): 34% | %Inh (MEK3): 29% | %Inh (MEK4): 75% | %Inh (MEK5): 98.4% | %Inh (MEK6): 23% | %Inh (MELK): 16% | %Inh (MERTK): 70% | %Inh (MET): 60% | %Inh (MINK): 54% | %Inh (MKK7): 15% | %Inh (MKNK1): 0% | %Inh (MKNK2): 0% | %Inh (MLCK): 0% | %Inh (MLK1): 0% | %Inh (MLK2): 50% | %Inh (MLK3): 26% | %Inh (MRCKA): 0% | %Inh (MRCKB): 0% | %Inh (MST1R): 0%

COCCNC(=O)c1ccc(-c2cc(C(=O)NC3CC3)cc(F)c2C)cc1 [GW868318]
%Inh (MEK1): 25% | %Inh (MEK2): 32% | %Inh (MEK3): 29% | %Inh (MEK4): 34% | %Inh (MEK5): 53% | %Inh (MEK6): 0% | %Inh (MELK): 0% | %Inh (MERTK): 0% | %Inh (MET): 0% | %Inh (MINK): 23% | %Inh (MKK7): 37% | %Inh (MKNK1): 22% | %Inh (MKNK2): 25% | %Inh (MLCK): 13% | %Inh (MLK1): 0% | %Inh (MLK2): 41% | %Inh (MLK3): 0% | %Inh (MRCKA): 0% | %Inh (MRCKB): 14% | %Inh (MST1R): 20%

CN(C1=C(c2ccccc2)C(=O)NC1=O)c1ccccc1 [SB-334860]
%Inh (MEK1): 0% | %Inh (MEK2): 0% | %Inh (MEK3): 7% | %Inh (MEK4): 14% | %Inh (MEK5): 34% | %Inh (MEK6): 0% | %Inh (MELK): 24% | %Inh (MERTK): 0% | %Inh (MET): 0% | %Inh (MINK): 23% | %Inh (MKK7): 47% | %Inh (MKNK1): 5% | %Inh (MKNK2): 8% | %Inh (MLCK): 0% | %Inh (MLK1): 0% | %Inh (MLK2): 0% | %Inh (MLK3): 19% | %Inh (MRCKA): 18% | %Inh (MRCKB): 0% | %Inh (MST1R): 12%

Cc1c(Cn2c(C)nn3c(=O)cc(N4CCOC(C)C4)nc23)cccc1C(F)(F)F (centres unmarked) [GSK2344444]
%Inh (MEK1): 0% | %Inh (MEK2): 0% | %Inh (MEK3): 0% | %Inh (MEK4): 17% | %Inh (MEK5): 49% | %Inh (MEK6): 0% | %Inh (MELK): 0% | %Inh (MERTK): 10% | %Inh (MET): 0% | %Inh (MINK): 0% | %Inh (MKK7): 0% | %Inh (MKNK1): 0% | %Inh (MKNK2): 7% | %Inh (MLCK): 2% | %Inh (MLK1): 0% | %Inh (MLK2): 0% | %Inh (MLK3): 13% | %Inh (MRCKA): 0% | %Inh (MRCKB): 0% | %Inh (MST1R): 28%

COc1ccc(Nc2nccc(N3CCC(NC(=O)Nc4cccc(C(C)=O)c4)C3)n2)cc1 (centres unmarked) [GSK1379731]
%Inh (MEK1): 0% | %Inh (MEK2): 0% | %Inh (MEK3): 0% | %Inh (MEK4): 40% | %Inh (MEK5): 36% | %Inh (MEK6): 0% | %Inh (MELK): 0% | %Inh (MERTK): 35% | %Inh (MET): 0% | %Inh (MINK): 0% | %Inh (MKK7): 0% | %Inh (MKNK1): 0% | %Inh (MKNK2): 4% | %Inh (MLCK): 5% | %Inh (MLK1): 0% | %Inh (MLK2): 0% | %Inh (MLK3): 0% | %Inh (MRCKA): 0% | %Inh (MRCKB): 0% | %Inh (MST1R): 17%

COc1ccc(CNC(=O)NC2CCN(c3ccnc(Nc4ccc(OC)cc4)n3)C2)cc1 (centres unmarked) [GSK1379727]
%Inh (MEK1): 0% | %Inh (MEK2): 0% | %Inh (MEK3): 0% | %Inh (MEK4): 17% | %Inh (MEK5): 37% | %Inh (MEK6): 0% | %Inh (MELK): 4% | %Inh (MERTK): 16% | %Inh (MET): 0% | %Inh (MINK): 4% | %Inh (MKK7): 14% | %Inh (MKNK1): 0% | %Inh (MKNK2): 0% | %Inh (MLCK): 0% | %Inh (MLK1): 0% | %Inh (MLK2): 0% | %Inh (MLK3): 0% | %Inh (MRCKA): 0% | %Inh (MRCKB): 4% | %Inh (MST1R): 40%

NS(=O)(=O)c1cccc(-c2ccc3nccc(-c4cccc(S(N)(=O)=O)c4)c3c2)c1 [GW867253]
%Inh (MEK1): 23% | %Inh (MEK2): 30% | %Inh (MEK3): 38% | %Inh (MEK4): 15% | %Inh (MEK5): 41% | %Inh (MEK6): 7% | %Inh (MELK): 0% | %Inh (MERTK): 14% | %Inh (MET): 0% | %Inh (MINK): 27% | %Inh (MKK7): 0% | %Inh (MKNK1): 0% | %Inh (MKNK2): 0% | %Inh (MLCK): 0% | %Inh (MLK1): 0% | %Inh (MLK2): 41% | %Inh (MLK3): 0% | %Inh (MRCKA): 3% | %Inh (MRCKB): 7% | %Inh (MST1R): 0%
